The list is not random: actives were taken first. Their share in the collection is about 12%.
L3MBTL1 inh: blocks human L3MBTL1 | AlphaScreen L3MBTL1–H3K9me1 peptide binding | hit rate 0.66% among 230,000 | AID 485360 | Potency, µM (series often up to 57.1 µM), for the others: at the highest dose activity, negative = inhibition, actives largely listed as inhibitors; note: % is set by controls: 0 for no effect and ±100 for the full control effect; nearly all actives have a fitted effect of over 60% in size
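L3MBTL1 50 nM + b-AHA-H3(1-15)K9me1 75 nM, 30 min RT; compound added, 30 min RT; streptavidin donor/Ni-chelate acceptor beads 10 ug/mL each final, 30 min RT dark; AlphaScreen read.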
Sfp PPTase inh: blocks B. subtilis Sfp PPTase activity. Q9F4F7. hit rate 3.5% among 310,000. Potency, µM, for inactives: largest response in the series, negative = inhibition, usual class: inhibitors. Biochemical Sfp PPTase activity, qHTS;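 note: the enzyme is Sfp with the accession as filed and its product quenches rhodamine fluorescence; 0% = enzyme reaction without inhibitor and -100% = no enzyme wells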
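After 15 min at room temperature with compound, 15 nM Sfp received 5 uM rhodamine-CoA plus 12.5 uM BHQ-2-ybbR (50 mM Hepes pH 7.6, 10 mM MgCl2). Rate came from the fluorescence difference over 30 min, ex 525/em 598 nm.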
G9a inh: G9a (human) methyltransferase inhibition. G9a H3K9 monomethylation, AlphaScreen, 2 h. hit rate 8.8% among 350,000. AID 504332. Q96KQ7. Potency, µM (titrated, usually from 102 µM), inactives show at the top dose activity, negative = inhibition, actives largely listed as inhibitors; note: % is set by controls: 0 for no effect and ±100 for the full control effect; nearly all actives have a fitted effect of over 75% in size
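Signal arises when biotinylated H3K9 peptide, once monomethylated, bridges streptavidin donor and antibody-captured acceptor beads. Enzyme at 20 nM was preincubated 15 min with test compounds; peptide 500 nM and SAM 20 uM then reacted for 2 h.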
BAZ2B inh: inhibitors of human BAZ2B bromodomain; Potency, µM (top dose mostly 114 µM), for inactives: at the highest dose activity change, negative = inhibition, hits mostly inhibitors; Q9UIF8; AlphaScreen BAZ2B-H3K14Ac peptide displacement; hit rate 4.4% among 360,000; note: % is set by controls: 0 for no effect and ±100 for the full control effect; nearly all actives have a fitted effect of over 60% in size
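Protein-peptide AlphaScreen: BAZ2B 50 nM, b-H3K14Ac 50 nM, 1x PBS pH 7.4 + 0.01% Tween-20. Preincubation 30 min RT; cpd 30 min RT (top 110 uM); beads 20 min RT, light-protected.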
JMJD2A Tudor inh: inhibitors of human JMJD2A Tudor domain | hit rate 4.4% among 390,000 | Potency, µM (highest dose often 114 µM), for the others: top-dose activity change, negative = inhibition, actives largely listed as inhibitors | AlphaScreen JMJD2A-Tudor / H3K4me3 peptide binding; note: % is set by controls: 0 for no effect and ±100 for the full control effect; nearly all actives have a fitted effect of over 50% in size
HP1b binding inh: blocks HP1-beta chromodomain binding to methylated histone tails | P83916 | AlphaScreen HP1-beta / biotin-H3K9me3 peptide binding | Potency, µM (titrated, usually from 114 µM), for the others: top-dose activity change, negative = inhibition, most hits filed as inhibitors | hit rate 0.56% among 390,000; note: nearly all actives have a fitted effect of over 70% in size
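HP1-beta protein (50 nM final) preincubated 30 min at room temperature with biotinylated H3(1-18)K9me3 peptide (50 nM) in PBS pH 7.4, 0.01% Tween-20, then compound added for 30 min. AlphaScreen streptavidin donor/nickel chelate acceptor beads (10 ug/mL final), 30 min dark, luminescence read.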
An asterisk follows results filed as active; ? = inconclusive; · = no result given; [ ] = another dose, or the depositor's remark. Calls come from the whole dose curve; as a rule, active = well fitted curve in the direction sought with a large enough effect; inconclusive = small, poorly fitted or top-dose-only effect, or another doubt; inactive = no such curve, though single readings can be large; an effect the other way counts as inactive or inconclusive. Potency is the fitted concentration of half-maximal effect.

SMILES | L3MBTL1 inh | Sfp PPTase inh | G9a inh | BAZ2B inh | JMJD2A Tudor inh | HP1b binding inh
O=C(COC(=O)CCc1c[nH]c(=O)[nH]1)Nc1cccc(Cl)c1 | 5% | -11% | 40µM* | 0% | -11% | 37%
CC(=O)N1CCC(=NNc2ncc(C(F)(F)F)cc2Cl)CC1 | · | ? | -18% | 35µM* | -22%[57.1 µM] | 33%
COc1ccc(C)cc1NS(=O)(=O)c1ccc(Br)s1 | · | 3% | 19%[2.33 µM] | 0% | -8% | 40%
COc1ccc(CCNc2nc(SCc3ccccc3Cl)nc3ccccc23)cc1OC | · | · | 4%[59 µM] | -5% | -15% | 15%
O=C(Nc1ccc(Cl)cc1)Nc1cc(S(=O)(=O)N2CCOCC2)ccc1N1CCCC1 | -11% | -18% | 40µM* | -33% | -33% | 3%
CCOc1cc(C(=O)Nc2ccc(S(=O)(=O)Nc3nnc(CC)s3)cc2)cc(OCC)c1OCC | · | -4% | ? | -1% | 25µM* | 44%
COc1cc2c(ccc3cc(OC)c(OC)c(O)c32)cc1O | · | -7% | ? | 7.1µM* | 10µM* | ?
CCn1cc(/C=C(\NC(=O)c2ccc(OC)cc2)C(=O)N2CCN(C)CC2)c2ccccc21 | · | 5% | -7%[12.7 µM] | -10% | -23% | 24%
O=C(CC1C(=O)NCCN1Cc1ccccc1C(F)(F)F)NCCN1CCOCC1 (configuration not stated) | · | -3% | 45µM* | -36% | -10% | 25%
O=C(O)c1cc(C(=O)O)c(C(=O)N(Cc2cccc(Oc3ccccc3)c2)[C@H]2CCCc3ccccc32)cc1C(=O)O | · | 14% | · | · | · | ·
Oc1ccc2ccccc2c1CN1CCN(c2ccccc2F)CC1 | 3% | 6% | 28µM* | 10% | -6% | 73%
Cc1ccc(CCNC(=O)c2ccc3c(c2)N(Cc2ccccc2F)C(=O)c2ccccc2S3=O)cc1 (configuration not stated) | · | · | -1%[59 µM] | -13% | -4% | 31%
CCOc1ccccc1NC1(c2ccccc2)C(=O)c2ccccc2C1=O | · | · | 11µM* | ? | 11µM* | ?
Nc1ccc(S(=O)(=O)NC2=NCCCCC2)cc1N | -5% | 18% | ? | · | -10% | 9%
Cn1c(=O)c2c(-c3ccccc3)n(-c3cccc(C#N)c3)cc2n(C)c1=O | · | · | ? | -8% | -28% | 13%
COc1ccc2c(CNCc3ccco3)c(C(=O)O)n(Cc3cccc(F)c3)c2c1 | · | · | -34%[59 µM] | ? | -29% | -11%
CCN(C(=O)c1cc2c(=O)n(CC)c3ccccc3c2s1)c1cccc(C(F)(F)F)c1 | · | · | 4%[59 µM] | -4% | -13% | 48%
CC1(C)C(c2ccccc2)=[N+]([O-])C2(CCCCC2=O)N1O (configuration not stated) | -4% | 24% | 7.9µM* | 3% | -3% | 31%
CCCCC(Sc1ccc2nnc(-c3ccccn3)n2n1)C(=O)O (configuration not stated) | · | · | · | · | ? | -5%[57 µM]
O=C(NC(=S)Nc1ccccn1)c1ccc([N+](=O)[O-])cc1 | 2% | -29% | 79µM* | -25% | -23% | 9%
Nc1c(C(=O)Nc2ccc(C(=O)O)cc2)sc2nc3c(cc12)CCCC3 | · | · | ? | 0% | 14% | 51%
C[C@@]12C=CC(=O)C=C1CC[C@H]1[C@H]3CC[C@](O)(C(=O)CO)[C@]3(C)CC(=O)[C@@H]12 | · | 30% | 17%[21.5 µM] | · | · | ·
O=C(NCCN1CCOCC1)c1c(O)nc2sccn2c1=O | -11% | · | ? | -28% | 32µM* | 4%
O=C(O)c1ccccc1C(=O)NNc1ccc(F)cc1 | 6% | ? | ? | -21% | 40µM* | -24%
COc1ccc(/C=C\c2nc(=O)c3ccccc3o2)cc1 | · | 13% | ? | -33% | ? | -2%[57 µM]
O=C(NC(=S)Nc1ccc2[nH]c(=O)[nH]c2c1)c1ccccc1F | · | 4% | · | -4% | -13% | 30%
Cc1ccc(-c2nn(CC(=O)NC3CCCC3)c3c2cnc2ccc(F)cc23)cc1C | · | · | 6%[59 µM] | -11% | -8% | 17%
CCOC(=O)c1c(C)[nH]c(C)c1S(=O)(=O)N1CCCC(C(=O)N2CCN(c3cc(C)ccc3C)CC2)C1 (configuration not stated) | · | · | -33%[59 µM] | 45µM* | ? | -21%
Cc1ccc(C)c2[nH]c(=O)c(CN(CCN3CCOCC3)Cc3nnnn3CC3CCCO3)cc12 (configuration not stated) | 0% | ? | ? | · | -6% | 33%

Source: PubChem BioAssay (National Center for Advancing Translational Sciences (NCATS))
